Screening data (PubChem BioAssay)
The list is not random: actives were taken first. Their share in the collection is about 4%.
TWEAK-Fn14 inh: blocks TWEAK-Fn14 interaction in a reporter cell assay. TWEAK-stimulated Fn14 reporter cells, luciferase luminescence, 8 h. inhibition, % at 10 µM. 2% of 360,000 active. AID 1159606; in the data active = inhibition above about 50%
TROY NFkB inh: blocks TROY-dependent signaling in reporter cells; Q293 LMP1-TROYcd NF-kB luciferase reporter, 4 h; AID 1347056; 0.98% of 360,000 active; inhibition, % at 10 µM;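 active = compounds whose plate-normalised and pattern-corrected inhibition of the luciferase reporter signal at the single screening dose is 50% or more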
CF NFkB block: cystic fibrosis NF-kB activation inhibition; KKLEB NF-kB-GFP reporter, PAF-induced, GFP fluorescence overnight; inhibition, % at 5 µM; 0.86% of 360,000 active; AID 588850;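 active = at least 50% inhibition at 5 µM, scaled per plate between neutral and stimulator controls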;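 also: PAF is a Pseudomonas aeruginosa culture filtrate used as stimulus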
Peg3 prom inh: reduces Peg3 promoter-driven luciferase expression in HeLa | HeLa PEG-Prom luciferase reporter, luminescence, overnight | inhibition, % at 20 µM | 1.7% of 360,000 active | AID 588405;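 active = inhibition of at least 50% at 20 µM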
HIF-2a block: inhibitors of HIF-2a | 786-0 RCC cells HIF-2a reporter, luciferase luminescence, overnight | inhibition, % at 18.8 µM | 0.72% of 360,000 active | AID 624352;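 active = inhibition of the luminescence signal of 40% or more relative to plate controls, in a single-dose primary screen at 18.75 µM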
KKLEB tox: CF airway cell cytotoxicity counter-screen; KKLEB CF airway cells viability, ATPlite luminescence, overnight; active compounds read low; cells stimulated with P. aeruginosa culture filtrate; activity change (cytotoxicity), % at 5 µM; 0.36% of 360,000 active; AID 602141;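 active = corrected activity change at or below -50% at 5 µM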
A number is an active result; i = inactive; nt = not tested or not shown.

SMILES	TWEAK-Fn14 inh	TROY NFkB inh	CF NFkB block	Peg3 prom inh	HIF-2a block	KKLEB tox
CCOC(=O)c1c(C)oc2c1c(C=NCC1CCCO1)c(O)c1ccccc12 (centres undefined)	i	69	i	i	i	i
CCN(Cc1ccc2c(c1)OCCO2)C(=O)CSc1nc(C)nc2sc(C)c(C)c12	i	58	i	i	i	i
Cc1ccc(C2CC(c3ccccc3)=NN2c2ccc(S(N)(=O)=O)cc2)cc1 (centres undefined)	i	i	i	i	i	i
CCOC(=O)c1c(-c2ccc(-c3ccccc3)cc2)csc1NC(=O)CNCCN(C)C	i	i	i	103	i	i
Fc1ccc2nc(Nc3nc4cc5c(cc4s3)OCCO5)sc2c1	i	62	i	i	i	i
CC(C)(C)c1ccc(C(=O)NCCOc2ccccc2)cc1	88.7	79.5	i	i	i	i
Cc1ccc(C(=O)NCCN2C3=NC[C@@H](Cc4ccccc4)N3C[C@H]2Cc2ccc(O)cc2)cc1Br	i	i	i	79	i	i
Cc1cccc(Cn2nnc3c2C(=O)c2ccccc2C3=O)c1	i	i	62	i	i	i
O=C(O)c1cnc(-c2ccccc2)nc1Sc1cccc(Cl)c1	i	i	i	i	i	i
CCN(Cc1ccccc1)C(=O)c1cc(-c2ccc(OC)c(OC)c2)nc2ccccc12	i	i	i	i	i	i
O=S(=O)(Nc1nc2ccccc2nc1NCc1ccco1)c1ccc(Cl)cc1	i	i	i	i	i	i
CCN(CC)c1ccc(S(=O)(=O)N2CCOCC2)cc1NC(=O)c1cc(=O)c2ccccc2o1	i	i	i	62	i	i
Cc1ccc2c(c1)COc1c3ccc(C(=O)N[C@@H](CO)C(C)C)cc3nn1-2	i	i	i	i	i	i
C[C@H](NC(=O)c1nc[nH]c1C(=O)NCc1ccc(CNC(=O)OC(C)(C)C)cc1)C(=O)OCc1ccccc1	i	57.0	i	i	i	i
COc1cc(CC(=O)NCCCc2ccccc2)cc(OC)c1OC	i	i	i	i	i	i
CCCS(=O)(=O)NC(=O)C1(C)CCN(C(=O)COc2ccccc2)C1 (centres undefined)	i	i	i	i	i	i
CCCCCCN1C[C@@H](O)[C@H](n2cc(COC(=O)c3ccccc3)nn2)C[C@@H]1c1ccc(C)cc1	i	i	i	i	i	i
Cc1cccc2cc(C(c3nnnn3Cc3ccccc3)N3CCN(C)CC3)c(=O)[nH]c12 (centres undefined)	i	i	i	i	i	i
CCn1ncc(S(=O)(=O)NCc2ccccc2Cl)c1C	i	i	i	i	i	i
O=C(Nc1ccc(N2CCN(C(=O)c3ccccc3)CC2)c(Cl)c1)c1ccc(Br)o1	i	i	i	50	i	i
COc1cccc(NC(=O)Nc2nc(SC(C)(C)C)ns2)c1	77	i	i	i	i	i
O=C(NCC1CCCO1)C(c1ccncc1)N(Cc1ccc(F)cc1)C(=O)CN1C(=O)c2ccccc2S1(=O)=O (centres undefined)	i	i	i	i	i	i
CC1(c2ccccc2)NC(=O)N(CC(=O)NCCC2=CCCCC2)C1=O (centres undefined)	i	57	i	i	i	i
Cc1cc(C(C)(C)C)oc1C(=O)NCCCNC(=O)c1oc(C(C)(C)C)cc1C	74.1	nt	i	i	i	i
C(=C\c1ccco1)/c1nc2ccccc2[nH]1	i	i	i	i	i	i
SMILES	TWEAK-Fn14 inh	TROY NFkB inh	CF NFkB block	Peg3 prom inh	HIF-2a block	KKLEB tox
Cc1ccc(OCC(=O)c2c(O)c3ccccc3oc2=O)cc1C	i	61.8	i	i	i	i
CN(C)c1ccc(NC(=O)CCN2C(=O)c3cccc([N+](=O)[O-])c3C2=O)cc1	i	i	i	i	i	i
COc1ccc(-c2csc3ncnc(N4CCN(c5cccc(OC)c5)CC4)c23)cc1	54	i	i	i	i	i
CC(=O)N1CCc2cc(S(=O)(=O)NC(CC(C)C)C(=O)Nc3ccc4c(c3)OCCO4)ccc21 (centres undefined)	57	i	i	i	i	i
O=C(/C=C/c1ccnc2ccccc12)c1cccs1	65	70	61	102	i	i
CC(=O)c1ccc(NC(=O)Cc2ccsc2)cc1	i	i	i	i	i	i
Cc1ccccc1CS(=O)(=O)Cc1ccc(C(=O)NC2CCCCC2)o1	i	i	i	i	i	i
O=C(/C=C/Sc1ccccc1)c1ccc(Cl)cc1	78	i	i	i	i	i
Cc1ccccc1C(c1ncccc1C)N(C)C(=O)C1CCN(CCOc2ccc(Cl)cc2Cl)CC1 (centres undefined)	i	i	i	100	i	i
Cc1nc(-c2ccc(C(=O)Nc3ccccc3F)cc2)cs1	90	66	i	i	i	i
Cc1ccc(C(=O)/C=C/c2ccccc2[N+](=O)[O-])cc1	i	i	i	i	i	i
CC(C)Cc1cc(C(=O)Nc2ccc(Br)cc2)no1	i	i	i	i	i	i
COc1ccccc1NC(=O)Nc1nc(C(N)Cc2ccccc2)cs1 (centres undefined)	i	i	i	60	i	i
Cc1ccc(O)c(N=Nc2ccccc2)n1	57	i	i	i	i	i
CCC(=O)NC1=C(Cl)C(=O)C(NC(=O)CC)=C(Cl)C1=O	i	i	i	81	96	i
Cc1noc(NS(=O)(=O)c2ccc(N/C=C/C(=O)c3ccc(F)cc3)cc2)c1C	57	i	i	i	i	i
CCOC(=O)c1c(CSC(=N)N)n(-c2ccc(C)cc2)c2cc(Br)c(OC(C)=O)cc12	92	i	i	54	i	i
C/C(=N\NC(=O)c1cccc2ccccc12)c1ccccn1	101.5	i	i	i	i	i
COc1ccc(N(CC(=O)NCCSc2ccccn2)S(C)(=O)=O)cc1	i	i	i	i	i	i
Cc1cc(C)n(-c2nc(Nc3ccccc3)nc(-n3nc(C)cc3C)n2)n1	i	i	i	i	i	i
Cc1ccc(-c2csc(=Nc3cccnc3)n2CCCn2ccnc2)cc1C	84	51	75	i	i	i
C[n+]1c2n(c3ccccc31)N=C(c1ccccc1)CS2	i	i	i	i	i	i
COc1ccc(C(NC(=O)C2CCN(CCOc3ccc(Cl)cc3Cl)CC2)c2cccs2)cc1 (centres undefined)	i	51	i	i	i	i
CC1(C)NC(=O)N(CC(=O)N2CCN(S(=O)(=O)c3ccccc3C(F)(F)F)CC2)C1=O	i	i	i	i	i	i
